Experimental data taken from PubChem BioAssay.
For some assays here: Measured potencies and affinities stand elsewhere. Calls of active or inactive are those of the source. How the calls were made is not given here.

What follows are molecules tested against Plasmodium falciparum protein kinase 6 (PK6, PF3D7_1337100) (UniProt Q8IDW1) (assay: PfPK6 kinase inhibitors, biochemical, TCAMS library (AID 1159586)). Settings: recombinant PfPK6, Kinase-Glo ATP depletion luminescence.
Chain of Plasmodium falciparum protein kinase 6 (PK6, PF3D7_1337100) (Q8IDW1 1-305): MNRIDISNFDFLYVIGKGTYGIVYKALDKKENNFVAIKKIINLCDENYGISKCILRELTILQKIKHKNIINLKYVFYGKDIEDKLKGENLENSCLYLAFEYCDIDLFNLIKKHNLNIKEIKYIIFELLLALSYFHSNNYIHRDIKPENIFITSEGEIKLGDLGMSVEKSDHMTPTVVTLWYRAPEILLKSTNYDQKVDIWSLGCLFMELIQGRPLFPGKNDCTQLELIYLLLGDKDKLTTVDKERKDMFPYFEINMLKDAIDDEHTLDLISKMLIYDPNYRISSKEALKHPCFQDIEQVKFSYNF

outcome, inactive:
COc1ccc2nc(C)cc(NN=Cc3ccccc3Cl)c2c1
COc1ccccc1NC(=O)c1cc(C(=O)c2cc(Cl)ccc2O)cn(-c2ccccc2OC)c1=O
CCc1c(C)nc2nc(Cc3cccc(F)c3)nn2c1N1CCN(c2ccccn2)CC1
COc1ccc(NC(=O)NC2CCN(CCCOc3ccnc4cc(Cl)ccc34)C2)cc1OC (stereo not given)
CN1CCCN(Cc2ccc(-c3cccc(NC(=O)c4ccc(F)cc4)c3)cc2)CC1
Cc1cc(NCC2CCN(CC3CCCCC3)C2)nc(Nc2ccc(Br)cc2)n1 (stereo not given)
Cc1cccc2[nH]c(-c3ccc(-c4cccc(NC(=O)NCc5cccc(F)c5)c4)cc3)nc12
CCOC(=O)C(C)(C)Oc1ccc(C(=C2CC(C)(C)CC(C)(C)C2)c2ccc(O)cc2)cc1
CN(C)CCCN(C)C(=O)c1cc2cc(-c3ccccc3)ccc2n1S(=O)(=O)c1ccccc1
CCN(CC)c1cc(C)c2cc(NC(=O)c3cc(=O)c4ccccc4o3)ccc2n1
COc1ccc(Cl)cc1N1CCN(CCCNC(=O)c2ccc(-c3nc4cc5ccccc5cc4[nH]3)c(F)c2)CC1
O=S(=O)(NCCN1CCCC1)c1cccc(-c2ccccc2CNC2Cc3ccccc3C2)c1
CCCC(C)NC(=O)C(N)Cc1cccc(I)c1 (stereo not given)
CCCCCCCCNc1c2ccc(Cl)cc2nc2ccc(OC)cc12
CN1CCC(C(=O)Nc2cccc(-c3ccc(-c4nc5ccc(C(F)(F)F)cc5[nH]4)s3)c2)CC1
Cc1cc(NCCC(=O)NCCc2ccccc2)nc(NCCc2ccc(F)cc2)n1
CCCC(C)Nc1nc(C)cc(N[C@@H](CC(C)C)C(=O)NCCOc2ccccc2)n1 (stereo not given in full)
CN(C)CCNC(=O)N1CCCN(c2ncnc3cc(-c4ccccc4)sc23)CC1
CC(=O)Nc1cccc(C(=O)Nc2cccc(-c3cccc(-c4nc5ccccc5[nH]4)c3)c2)c1
CC(CN(C)C)C(=O)Nc1ccc(-c2cccc(-c3nc4ccccc4[nH]3)c2)cc1 (stereo not given)
O=C(/C=C/c1ccc(Cl)c(Cl)c1)NCCCCCN1CCC(NC(=O)Nc2ccccc2Cl)CC1
CCc1cc2c(N)nc(N)nc2nc1-c1ccccc1
CC(C)CNCc1cccc(-c2cccc(CNCCCN3CCN(C)CC3)c2)c1
Clc1ccc2c(NCCNc3ccnc4cc(Cl)ccc34)ccnc2c1
CC(C)(C)c1ccc(NC(=O)c2cccc(CN3CCCN(Cc4ccc(F)cc4)CC3)c2)cc1
COc1ccc(CNCc2ccc(F)cc2)cc1-c1ccc(OC)c(S(=O)(=O)NCCN2CCCC2)c1
NC1=NC(c2ccccc2)(c2ccccc2)C(=O)N1CC1CCC1
O=C1C(c2ccccc2)=C(Nc2cc(Cl)cc(Cl)c2)c2ccccc21
Cc1cc(C2CCN(CCCCNC(=O)c3ccc(NC(=O)c4ccc(Cl)cc4)cc3)CC2)c(C)cc1OCc1cccnc1
C=C[C@H]1CN(CCCCCCC)CC[C@H]1CCN(C)c1ccnc2ccc(OC)cc12
COc1ccc(CN(C)CCCSc2ccc(NC(=O)c3cccc4c(=O)cc(-c5ccccc5)[nH]c34)cc2)cc1OC
CC(=O)N1N=C(c2ccc(Cl)cc2)Sc2c1nc(C1CCCCC1)n2C(C)=O
OC(CNc1ccnc(Nc2cccc(Cl)c2)n1)c1cccc(C(F)(F)F)c1 (stereo not given)
CCc1cc(I)c2c(c1)C(NCCCNc1cc(=O)c3ccccc3[nH]1)CCN2 (stereo not given)
O=C1C(c2ccccc2)=C(Nc2ccc(Cl)cc2)c2ccccc21
Cc1cc(CNCCCCCCCNCc2cccc([N+](=O)[O-])c2)ccc1O
Cc1[nH]c2cccc(F)c2c(=O)c1Cc1ccc(Cl)cc1 (tested in a mixture with another compound)
COc1ccc2ncc(F)c(CCN3CCC(CNC(=O)C(=O)c4c[nH]c5ccccc45)CC3)c2n1
O=C(Nc1ccc(Cn2ncc(N3CCCNCC3)c(Cl)c2=O)cc1)Nc1ccc(-c2ccccc2)cc1
CC(=O)N/N=C/[C@H](CCc1ccccc1)NC(=O)[C@H](CC(C)C)NC(=O)c1ccc(OCCN2CCOCC2)cc1

What follows are molecules tested against Protein kinase 7 (PK7), Plasmodium falciparum 3D7 (PF3D7_0213400) (UniProt Q7YTF7) (assay: inhibition of Plasmodium PK7 catalytic activity – biochemical, TCAMS antimalarial set, Kinase-Glo luminescence (AID 1159587)). Settings: recombinant PfPK7, Kinase-Glo ATP depletion luminescence.
Chain of Protein kinase 7 (PK7), Plasmodium falciparum 3D7 (PF3D7_0213400) (Q7YTF7 1-343): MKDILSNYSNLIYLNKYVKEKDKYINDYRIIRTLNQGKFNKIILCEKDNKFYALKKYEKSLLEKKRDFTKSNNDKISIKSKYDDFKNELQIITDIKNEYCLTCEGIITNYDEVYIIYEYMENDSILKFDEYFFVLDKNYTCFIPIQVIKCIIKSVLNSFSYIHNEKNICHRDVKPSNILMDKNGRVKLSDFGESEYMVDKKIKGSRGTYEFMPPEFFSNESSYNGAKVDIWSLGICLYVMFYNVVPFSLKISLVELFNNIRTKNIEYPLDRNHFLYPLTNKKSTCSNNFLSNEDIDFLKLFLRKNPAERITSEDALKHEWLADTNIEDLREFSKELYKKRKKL

outcome, inactive:
COc1ccc2nc(C)cc(NN=Cc3ccccc3Cl)c2c1
COc1ccccc1NC(=O)c1cc(C(=O)c2cc(Cl)ccc2O)cn(-c2ccccc2OC)c1=O
CCc1c(C)nc2nc(Cc3cccc(F)c3)nn2c1N1CCN(c2ccccn2)CC1
COc1ccc(NC(=O)NC2CCN(CCCOc3ccnc4cc(Cl)ccc34)C2)cc1OC (stereo not given)
CN1CCCN(Cc2ccc(-c3cccc(NC(=O)c4ccc(F)cc4)c3)cc2)CC1
Cc1cc(NCC2CCN(CC3CCCCC3)C2)nc(Nc2ccc(Br)cc2)n1 (stereo not given)
Cc1cccc2[nH]c(-c3ccc(-c4cccc(NC(=O)NCc5cccc(F)c5)c4)cc3)nc12
CCOC(=O)C(C)(C)Oc1ccc(C(=C2CC(C)(C)CC(C)(C)C2)c2ccc(O)cc2)cc1
CN(C)CCCN(C)C(=O)c1cc2cc(-c3ccccc3)ccc2n1S(=O)(=O)c1ccccc1
CCN(CC)c1cc(C)c2cc(NC(=O)c3cc(=O)c4ccccc4o3)ccc2n1
COc1ccc(Cl)cc1N1CCN(CCCNC(=O)c2ccc(-c3nc4cc5ccccc5cc4[nH]3)c(F)c2)CC1
O=S(=O)(NCCN1CCCC1)c1cccc(-c2ccccc2CNC2Cc3ccccc3C2)c1
CCCC(C)NC(=O)C(N)Cc1cccc(I)c1 (stereo not given)
CCCCCCCCNc1c2ccc(Cl)cc2nc2ccc(OC)cc12
CN1CCC(C(=O)Nc2cccc(-c3ccc(-c4nc5ccc(C(F)(F)F)cc5[nH]4)s3)c2)CC1
Cc1cc(NCCC(=O)NCCc2ccccc2)nc(NCCc2ccc(F)cc2)n1
CCCC(C)Nc1nc(C)cc(N[C@@H](CC(C)C)C(=O)NCCOc2ccccc2)n1 (stereo not given in full)
CN(C)CCNC(=O)N1CCCN(c2ncnc3cc(-c4ccccc4)sc23)CC1
CC(=O)Nc1cccc(C(=O)Nc2cccc(-c3cccc(-c4nc5ccccc5[nH]4)c3)c2)c1
CC(CN(C)C)C(=O)Nc1ccc(-c2cccc(-c3nc4ccccc4[nH]3)c2)cc1 (stereo not given)
O=C(/C=C/c1ccc(Cl)c(Cl)c1)NCCCCCN1CCC(NC(=O)Nc2ccccc2Cl)CC1
CCc1cc2c(N)nc(N)nc2nc1-c1ccccc1
CC(C)CNCc1cccc(-c2cccc(CNCCCN3CCN(C)CC3)c2)c1
Clc1ccc2c(NCCNc3ccnc4cc(Cl)ccc34)ccnc2c1
CC(C)(C)c1ccc(NC(=O)c2cccc(CN3CCCN(Cc4ccc(F)cc4)CC3)c2)cc1
COc1ccc(CNCc2ccc(F)cc2)cc1-c1ccc(OC)c(S(=O)(=O)NCCN2CCCC2)c1
NC1=NC(c2ccccc2)(c2ccccc2)C(=O)N1CC1CCC1
O=C1C(c2ccccc2)=C(Nc2cc(Cl)cc(Cl)c2)c2ccccc21
Cc1cc(C2CCN(CCCCNC(=O)c3ccc(NC(=O)c4ccc(Cl)cc4)cc3)CC2)c(C)cc1OCc1cccnc1
C=C[C@H]1CN(CCCCCCC)CC[C@H]1CCN(C)c1ccnc2ccc(OC)cc12
COc1ccc(CN(C)CCCSc2ccc(NC(=O)c3cccc4c(=O)cc(-c5ccccc5)[nH]c34)cc2)cc1OC
CC(=O)N1N=C(c2ccc(Cl)cc2)Sc2c1nc(C1CCCCC1)n2C(C)=O
OC(CNc1ccnc(Nc2cccc(Cl)c2)n1)c1cccc(C(F)(F)F)c1 (stereo not given)
CCc1cc(I)c2c(c1)C(NCCCNc1cc(=O)c3ccccc3[nH]1)CCN2 (stereo not given)
O=C1C(c2ccccc2)=C(Nc2ccc(Cl)cc2)c2ccccc21
Cc1cc(CNCCCCCCCNCc2cccc([N+](=O)[O-])c2)ccc1O
Cc1[nH]c2cccc(F)c2c(=O)c1Cc1ccc(Cl)cc1 (tested in a mixture with another compound)
COc1ccc2ncc(F)c(CCN3CCC(CNC(=O)C(=O)c4c[nH]c5ccccc45)CC3)c2n1
O=C(Nc1ccc(Cn2ncc(N3CCCNCC3)c(Cl)c2=O)cc1)Nc1ccc(-c2ccccc2)cc1
CC(=O)N/N=C/[C@H](CCc1ccccc1)NC(=O)[C@H](CC(C)C)NC(=O)c1ccc(OCCN2CCOCC2)cc1
